We go through 39 compounds from PubChem BioAssay (NCI).

SMILES strings stand for the structures. Several values for one entry are separate records, joined by “and”; a condition that tells them apart may be missing. Identical values can stand only once. About 83,000 compounds went through this panel and 20% of them were active in at least one assay; those are over-represented in the sample as a whole.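 Negative percent growth values reflect cell death: -40 means 40% of the cells present at the start died, and -100 means all died.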 Activity calls are given as the source filed them.

In the first assay the test system is MDA-MB-468 breast. As to the kind of experiment: NCI-60 one-dose screen, 48 h (100 = growth as untreated, 0 = no growth, -100 = all killed). The note with it: 10 µM. The method, then:
Growth inhibition of the MDA-MB-468 human Breast tumor cell line is measured as a screen for anti-cancer activity. Cells are grown in 96 well plates and exposed to the test compound for 48 hours. Compounds are tested at a single concentration, which is 10^-5 M for most compounds. The reported endpoint is percent growth (GI% or GIPRCNT), where numbers from 0 - 100% represent growth inhibition, and numbers from -100% - 0 represent cell death. For example, a value of 40 represents 60% growth inhibition. A value of 0 means no net growth occurred over the course of the experiment. A value of -40 indicates 40% of cells at the beginning of the experiment died by the end of the experiment. A value of -100 means all cells are dead at the end of the experiment.
NCI-60 Human Tumor Cell Lines Screen was performed using the standard one-dose NCI protocol, which is described in more detail at https://dtp.cancer.gov/discovery_development/nci-60/default.htm.
Compounds with GIPRCNT values below 10 were considered active. Activity score was based on GIPRCNT using the following formula: […]
Score is 0 for GIPRCNT values of 100 or above, 50 for GIPRCNT values of 0, and 100 for GIPRCNT values of -100.
Regarding `CS/C(=C\c1ccc(C(=O)c2ccc(C)cc2)n1C)S(C)=O` (stereo not given), the growth was 86.1% (inactive).

Staying with this assay, now noted: 10 µM unless noted.
Turning to `COc1ccc(/C=C/C(=O)c2ccc(Nc3nc(NCCO)nc(Nc4ccc(Cl)cc4)n3)cc2)cc1`, the growth was 73% (inactive).

On to `CN1CC(c2ccc(Br)cc2)C(C(=O)c2ccc(Br)cc2)C12C(=O)Nc1ccccc12` (stereo not given), for which the growth was 81.4% (inactive).

For the compound `O=C(Nc1nc2ccc(F)cc2s1)c1cc(-c2ccc(F)cc2)n2nc(-c3ccccc3)cc2n1`, the growth is 92% (inactive).

Turning to `CNC(=O)CN1CCC(Oc2cc3c(Nc4cccc(Cl)c4F)ncnc3cc2OC)CC1`, the growth was -22.9% (active).

Take `CCN(CC)CC[n+]1cc2cc(OC)c(OC)cc2c2ccc3cc4c(cc3c21)OCO4`: the growth is -27% (active).

With `O=C(CSc1nc2ccccc2c(=O)n1-c1ccc(Cl)cc1)Nc1ccc(-c2nc3ccc([N+](=O)[O-])cc3[nH]2)cc1`, the growth was -35.6% (active).

For the compound `c1ccc(Cc2nn3cc(-c4ccccc4)nc3s2)cc1`, the growth is 101% (inactive).

Take `COc1cc2ncn3c(=O)c4c5c(sc4nc3c2cc1OC)CCCC5`: the growth is 101% (inactive).

With `CCOc1cc(C(C)(C)C)ccc1C1=N[C@H](c2ccc(Cl)cc2)[C@H](c2ccc(Cl)cc2)N1C(=O)N1CCN(CC#Cc2cccc3c2CN([C@@H]2CCC(=O)NC2=O)C3=O)CC1`, the growth was -21.9% (active).

With `CC(=O)O[C@H]1C(=O)[C@@]2(C)[C@H]([C@H](OC(=O)c3ccccc3)[C@]3(O)C[C@H](OC(=O)[C@H](OC(=O)CCC(=O)OC4CCC(S/N=C(N)/N=C(\N)N(C)C)CC4)[C@@H](NC(=O)c4ccccc4)c4ccccc4)C(C)=C1C3(C)C)[C@]1(OC(C)=O)CO[C@@H]1C[C@@H]2O` (stereo not given in full), the growth was -6.44% (active).

For `C=CC1=C(C)C2=NC1=CC1=NC(=CC3=C(C)C4=C(O)C(C(=O)O)C(=C5NC(=C2)C(C)C5CCC(=O)O)C4=N3)C(CC)=C1C` (stereo not given), the growth was 115% (inactive).

Consider `[N-]=[N+]=NCc1ncc(-c2ccc(C(F)(F)F)cc2)c(NC2CCCCCC2)n1`, for which the growth is 103% [50 µM] (inactive).

Consider `O=C(CSc1oc(-c2ccccc2)nc1S(=O)(=O)c1ccccc1)Nc1ccc(F)cc1`, for which the growth was 50.1% (inactive).

Turning to `C/C(O)=C(/C=N\C(=S)Nc1ccc(S(=O)(=O)Nc2nccs2)cc1)C(=O)Nc1ccccc1C`, the growth was 82% (inactive).

`CN1CCN(Cc2ccc(NC(=O)c3ccc(C(C)(C)C)c(C#Cc4cnc5cccnn45)c3)cc2C(F)(F)F)CC1`: the growth was -6.22% (active).

Consider `COc1cc2cc(Oc3ccc(NC(=O)Nc4ccc(Cl)c(C(F)(F)F)c4)cc3)c(C)nc2cc1OC`, for which the growth was -42.7% (active).

For the compound `Cc1cccc(NCc2cn(-c3ccc(C(=O)O)cc3)nc2-c2ccc(C(=O)O)cc2)n1`, the growth is 101% (inactive).

For `NC(=O)c1ccccc1OCC(O)CO` (stereo not given), the growth is 95.6% (inactive).

As for `O=C1/C(=C/c2ccccc2Br)COc2ccc(O)c(O)c21`, the growth is 19.2% (inactive).

`O=C1C(=O)c2cc([N+](=O)[O-])ccc2-c2ccccc21`: the growth is -96.2% (active).

Regarding `COC(=O)C1CC(=O)N(C(=O)Nc2ccc(Cl)cc2Cl)C1` (stereo not given), the growth was 97.8% (inactive).

With `FC(F)(F)c1cccc(-c2nnn(Cc3cc(-c4cccc(Cl)c4)no3)n2)c1`, the growth is 102% (inactive).

Turning to `CCOC(=O)c1c(-c2ccc(OC)cc2)c(C#N)c2c(C#N)c(N)nn2c1N`, the growth is 13.2% (inactive).

Regarding `O=C(CN1CCN(c2ccc(Cl)cc2)CC1)N1CCN(c2nnc(-c3ccccc3)c(-c3ccccc3)n2)CC1`, the growth was 35.1% (inactive).

`CC(=O)Nc1ccc2cc3ccc(NC(C)=O)cc3nc2c1`: the growth was 56.5% (inactive).

Take `COc1ccc(C2=NN(C(C)=O)C(c3cccc(Nc4ccnc5cc(Cl)ccc45)c3)C2)cc1` (stereo not given): the growth is 38.9% (inactive).

Turning to `O=[N+]([O-])CC(c1ccccc1)c1c[nH]c2ccccc12` (stereo not given), the growth is 22.7% (inactive).

Take `C#Cc1nc(C(=O)NCCCCCCC(=O)NO)cs1`: the growth is -33.8% (active).

With `Nc1nc(-c2ccc(F)cc2)cc(-c2cnn(-c3ccccc3)n2)n1`, the growth was 104% (inactive).

Turning to `CCCCNCCC(O)c1cc2ccc(C(F)(F)F)cc2c2cc(C(F)(F)F)ccc12` (stereo not given), the growth was -91% (active).

As to `CCOC(=O)c1cc2c(n1Cc1ccccc1)-c1oncc1CC2`, the growth was 40.1% (inactive).

For the compound `Oc1ccccc1-c1nnc(COc2ccc(Cl)cc2Cl)o1`, the growth is 58.7% (inactive).

`COc1ccc(-c2cc(=O)n(-c3nc4ccccc4[nH]3)[nH]2)cc1OC`: the growth is 83% (inactive).

In the case of `c1ccc(OCc2nnc(-c3ccc(Oc4ccccc4)cc3)o2)cc1`, the growth is 111% (inactive).

With `CC(=O)Oc1cc(C(C)C)c(OCCN(C)C)cc1C`, the growth is 110% (inactive) and 104% (inactive).

`Nc1c(C(=O)c2ccc(Cl)cc2)sc(Nc2ccccc2)c1-c1nc2ccccc2s1`: the growth is 14.7% (inactive).

Take `CCCNCCC(C)=O`: the growth was 127% (inactive).

For the compound `c1ccc(-c2cn3ccnc3c(-c3ccc4c(c3)ncn4C3CCCCC3)n2)cc1`, the growth was 112% (inactive).

Still in this assay, the particulars now being: 100 µM.
Turning to `CS/C(=C\c1ccc(C(=O)c2ccc(C)cc2)n1C)S(C)=O` (stereo not given), the growth is 30.8% (inactive).
